Source: PubChem BioAssay (National Center for Advancing Translational Sciences (NCATS))
D2 PAM-1: positively modulates the human D2 dopamine receptor allosterically; P14416; HEK293 T-REx D2, calcium flux, EC20 dopamine potentiation; actives 0.34% (n = 340,000); AID 485347; potentiation, % at 10 µM;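 active = potentiation over 3 SD above the plate norm, cut at about 30% in these data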; note: 0% is about no effect
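Potentiation of an EC20 dopamine calcium response measured kinetically over 180 s, after a preceding 180 s compound-only read flagging agonists. Cells: inducible Hek293 Trex D2 line, 4000/well, cultured overnight at 30 C before dye loading.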
D2 ag-1: human D2 receptor agonism in beta-arrestin assay; P14416; DiscoveRx PathHunter D2 beta-arrestin, luminescence, 90 min; 100% = 57 uM dopamine signal; activation, % (no concentration beside the values); actives 0.084% (n = 360,000); in the data active = activation above about 40%; inconclusive = between about 15% and that limit
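DiscoveRx PathHunter D2 beta-arrestin cells (2,100/well) attached overnight, then compound-stimulated 90 min at 37 C in HBSS/10 mM HEPES/0.1% Tween-20 buffer; beta-galactosidase complementation read by luminescence after 1 h at ambient temperature. Dopamine 57 uM final (EC100) as control.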
D2 PAM-2: potentiates the human D2 dopamine receptor allosterically | DiscoveRx D2 beta-arrestin cells, luminescence, 90 min; 100% = 57 uM dopamine signal | actives 0.23% (n = 360,000) | P14416 | potentiation, % (no concentration beside the values); in the data active = potentiation above about 50%; inconclusive = mostly about 30% to 49%
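D2 cells co-treated with compound plus 50 nM dopamine (EC20) for 90 min at 37 deg C to detect potentiation. Beta-arrestin recruitment was read as enzyme-fragment luminescence after 1 h at ambient temperature. Full response was set by 57 uM dopamine.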
D2 ag-2: activates the human D2 dopamine receptor; HEK293 T-REx D2 cells, calcium flux agonist mode; activation, % at 2 µM; actives 0.53% (n = 340,000); AID 485358;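 active = activation over 3 SD above normal in the single-dose calcium agonist read, cut at about 30% in these data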; note: 0% is about no effect
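Agonism is scored from calcium flux in a force-coupled, inducible HEK293 cell line expressing D2, read kinetically for 180 s after compound addition against dopamine controls.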
D2 antagonist: antagonizes the human D2 dopamine receptor; P14416; HEK293 TREx D2 cells, calcium flux, dopamine EC80; inhibition, % at 10 µM; actives 2% (n = 340,000); in the data active = inhibition above about 30%; inactive = below that, where a call was filed; note: 0% is about no effect
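Tetracycline-induced HEK293 TREx cells expressing D2 receptor forced-coupled to calcium signalling, loaded with no-wash calcium dye. Compounds added and calcium flux read 180 s, then dopamine added at EC80 and read a further 180 s.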
D3 arrestin ag: D3 receptor agonism confirmed, beta-arrestin readout; shares compounds with D2 ag-2; DiscoveRx D3 beta-arrestin cells, luminescence, 90 min; Potency, µM (doses to about 76.9 µM), for the others: at the top dose activation, actives largely listed as activators; actives 4% (n = 2,300); AID 720506;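 note: potency is the fitted concentration of half-maximal effect; 100% = dopamine control response; nearly all actives have a fitted effect of over 70% in size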
Target sequence (P35462 whole entry, looked up): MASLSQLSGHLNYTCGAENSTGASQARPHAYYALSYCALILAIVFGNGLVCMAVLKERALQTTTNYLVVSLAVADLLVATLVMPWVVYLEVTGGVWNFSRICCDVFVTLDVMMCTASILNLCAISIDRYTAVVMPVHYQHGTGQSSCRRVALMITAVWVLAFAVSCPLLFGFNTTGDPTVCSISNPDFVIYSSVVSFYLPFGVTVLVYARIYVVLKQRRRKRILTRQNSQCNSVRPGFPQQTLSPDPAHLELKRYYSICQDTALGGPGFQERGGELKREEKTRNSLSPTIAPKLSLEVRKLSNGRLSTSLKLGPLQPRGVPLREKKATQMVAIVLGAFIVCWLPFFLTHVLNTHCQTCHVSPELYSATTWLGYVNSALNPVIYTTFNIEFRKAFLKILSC
D2 ag-3: counter-screen for D3 agonists: human D2 dopamine receptor agonism. shares compounds with D2 ag-2. DiscoveRx PathHunter D2 beta-arrestin, luminescence, 90 min; response scale: percent relative to full dopamine signal. Potency, µM (top dose mostly 76.9 µM), for the others: top-dose activation, most hits filed as activators. actives 5.9% (n = 2,300); note: potency is the fitted concentration of half-maximal effect; % of control where 0% means no effect; nearly all actives have a fitted effect of over 70% in size
An asterisk follows results filed as active; ? = inconclusive; nt = no result shown; ! = not confirmed by another sample. Shown are actives, neighbours in structure and some others; about 2.4% of the full set was active somewhere. Unless noted, calls come from the whole dose curve; as a rule, active = well fitted activation curve with a large enough effect; inconclusive = small, poorly fitted or top-dose-only effect; inactive = flat fitted curve, though single readings scatter.

SMILES	D2 PAM-1	D2 ag-1	D2 PAM-2	D2 ag-2	D2 antagonist	D3 arrestin ag	D2 ag-3
O=C(CC1SC(N2CCCC2)=NC1=O)Nc1ccc(C(=O)NCCOc2ccccc2F)cc1 (stereo unspecified)	-24	2	-14	66*	52*	?	9%
CC(=O)C1=C(c2ccccc2)N(C(C)=O)n2c(nnc2C2CCCCC2)S1	4	nt	nt	0	nt	nt	nt
COc1ccc(Cl)cc1NC(=O)N1CCC(CN2CCc3ccccc3C2)CC1	8	nt	nt	-1	nt	nt	nt
CCOC(=O)C(NC(C)=O)(OCc1ccccc1)C(F)(F)F (stereo unspecified)	-20	1	4	67*	-7	1%	-3%
COc1ccc2ccccc2c1CN1CCN(C(=O)c2ccco2)CC1	-27	58*	26	69*	89*	?	25µM*
Cc1ccc(C)c(Cn2c(-c3cccs3)nc3ccccc32)c1	-6	nt	nt	2	nt	nt	nt
Cc1cccc(OCC(=O)Nc2ccc3c(c2)nc(CCN2CCN(c4ccccn4)CC2)n3C)c1	-5	10	-20	0	31*	28µM*	?
N#Cc1ccc(S(=O)(=O)N2CCC(C(=O)N3CCN(Cc4ccc5c(c4)OCO5)CC3)CC2)cc1	-12	?	3	35*	43*	2%	?
O=S(=O)(NCCCN1CCN(c2ccccc2F)CC1)c1cccc2cccnc12	nt	-4	1	nt	nt	17%	14%
COC(=O)c1ccccc1NC(=O)c1cc2cc(C)ccc2n1C	-5	nt	nt	nt	nt	nt	nt
Cc1ccc2cc(C#N)c(SCC(=O)NCC3CCCO3)nc2c1 (stereo unspecified)	0	-4	-33	-1	6	nt	nt
COC(=O)c1ccc(S(=O)(=O)NCCSc2nnc3c4ccccc4n(C)c3n2)cc1	6	-1	-8	-1	28	17%	9%
COc1ccc(C(=O)N2CCC(N3CCN(c4ccccc4)CC3)CC2)cc1OC	-12	6	-21	41*	26	12%	17%
CCC(c1nnnn1Cc1ccc2c(c1)OCO2)N1CCN(c2ccccc2)CC1 (stereo unspecified)	-33	?	0	80*	79*	3%	?
CCOC(=O)c1nncc(-c2ccccc2)n1	16	-2	-5	0	2	-3%	-3%
FC(F)(F)c1ccc(N2CCOCC2)c(NC2=NCCCCC2)c1	-11	2	-2	0	-10	nt	nt
Oc1ccc(Br)cc1C=Nc1ccc2c3c(cccc13)CC2	3	-10	-28	8	15	-2%	-12%
COc1ccc(CCN2CC(C(=O)N(C)CC(=O)Nc3ccc(Cl)c(C(F)(F)F)c3)CC2=O)cc1OC (stereo unspecified)	5	-2	-10	1	3	0%	9%
O=C(Nc1ccccc1C(F)(F)F)c1cc2ccccc2o1	3	-3	-5	0	47*	-6%	-6%
CCOC(=O)c1ccc(NC(=O)CN2CCN(c3ccccc3)CC2)cc1	-17	?	19	65*	62*	?	?
NC(=O)C1CCN(Cc2ccc(OCc3ccccc3)cc2)CC1	12	-6	-6	1	-5	nt	nt
COc1cc(OC)cc(C(=O)Nc2ccc(S(=O)(=O)N3CCCCC3c3cccnc3)cc2)c1 (stereo unspecified)	-2	nt	nt	-1	nt	nt	nt
CCCc1ccc(S(=O)(=O)N2CCC(c3nnc(-c4cccc(C)c4)o3)CC2)cc1	3	nt	nt	1	nt	nt	nt
CCc1nnc(NC(=O)CN2CCC(O)(c3ccccc3OC)CC2)s1	2	0	1	0	-5	nt	nt
CCOC(=O)C1CCN(CC(O)COc2ccc(C(C)(C)CC)cc2)CC1 (stereo unspecified)	-27	11	-6	66*	80*	11%	?
SMILES	D2 PAM-1	D2 ag-1	D2 PAM-2	D2 ag-2	D2 antagonist	D3 arrestin ag	D2 ag-3
N#CCC(=O)NCCCc1ccccc1	-5	-4	-4	41*	6	-6%	-5%
CCOc1ccc(NC(=S)NC(=O)c2c(Br)cnn2C)c([N+](=O)[O-])c1	-16	-5	-5	48*	5	-5%	1%
COc1ccc(Nc2nc(N)nc(CN3CCN(c4ccc(F)cc4)CC3)n2)cc1	-25	7	5	43*	17	1%	11%
CCSc1nc2c(c(=O)[nH]1)C(C(C)C)C(C#N)=C(N)O2 (stereo unspecified)	0	-2	1	45*	-10	-3%	-2%
COc1ccc(-c2c(-c3cc(OC)cc(OC)c3)n(C)c3ccc(-c4ccc(S(N)(=O)=O)cc4)cc23)cc1	-5	-2	-7	0	-7	-4%	5%
CN(C)S(=O)(=O)c1ccc(Cl)c(NC(=O)CN2CCc3ccccc3C2)c1	-25	64*	16	61*	87*	10µM*	14µM*
O=C(Nc1ccccc1C(F)(F)F)N1CCC(CN2CCc3ccccc3C2)CC1	2	nt	nt	4	nt	nt	nt
COc1cccc(CC(=O)OCc2csc(CC(=O)Nc3ccccc3C)n2)c1	-2	-1	12	1	16	-1%	-3%
CC(C)N1CCN(Cc2cccc(-c3ccco3)c2)CC1CCO (stereo unspecified)	-3	3	-16	0	14	-8%	-6%
Cc1ccc(N2C(=O)c3cccc4c(N5CCN(C)CC5)ccc(c34)C2=O)c2cccnc12	-15	-3	-8	32*	6	-7%	-1%
CC(=O)N1C(O)CC(C)N1c1ccccc1 (stereo unspecified)	-3	2	8	0	0	2%	-3%
CN=c1scc(-c2ccco2)n1/N=C/c1ccc(O)c(O)c1	-9	49*	27	36*	28	?	35µM*
COc1ccc(OC)c(S(=O)(=O)NCc2cn3ccsc3n2)c1	-9	-4	-8	26	-2	-5%	2%
CSc1ccc2c(c1)C(N1CCN(C)CC1)Cc1ccc(F)cc1S2 (stereo unspecified)	nt	0	-12	nt	nt	nt	nt
CCOc1cccc(-c2c(C(=O)N/N=C/c3ccsc3)nnn2-c2nonc2N)c1	26	0	0	9	23	2%	-3%
COc1cc(OC)cc(-c2c(-c3cccs3)c3cc(-c4ccc(SC)cc4)ccc3n2C)c1	1	2	-2	0	58*	7%	1%
COc1ccc(F)cc1S(=O)(=O)NCCc1csc2nc(-c3cccc(C)c3)nn12	-7	nt	nt	1	nt	nt	nt
